Data as given in PubChem BioAssay (NCATS).
Unmarked numbers belong to inactive results. No rule for the calls is given here.

tested on: HIV-1 nucleocapsid protein NCp7 (binding to TG oligonucleotide); experiment: HIV Nucleocapsid (AID 346); conditions: HIV-1 NC / fluorescein-TGTGTGTG probe, fluorescence polarization;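 also: potency is for inhibitors that block NC binding and lower polarization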
In short: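 Fluorescence polarization binding of 100 nM HIV-1 NC to 10 nM fluorescein-labelled TG4xF oligonucleotide. Buffer was Hepes pH 7.5 with 250mM NaCl, 1uM ZnCl2, TCEP and 2-mercaptoethanol. Compounds were incubated 1 hr at room temperature before the read.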
Potency is read from the fitted curve at half-maximal effect.

| SMILES | Potency |
| --- | --- |
| O=C(c1cnccn1)N1CCC2(CC1)CN(Cc1cc(C(F)(F)F)cc(C(F)(F)F)c1)C2 | > 20 µM |
| COc1cccc(Cn2c(=O)c(CCc3ccccc3)nc3cnc(N4CCOCC4)nc32)c1 | > 20 µM |
| CN1CCN(c2ncc3nc(-c4cccc(C#N)c4)c(=O)n(Cc4ccc(F)cc4)c3n2)CC1 | > 20 µM |
| COc1ccccc1CNc1cc(-c2ccoc2)ncn1 | > 20 µM |
| COCCn1c(=O)c(-c2cc(F)cc(F)c2)nc2cnc(OC)nc21 | > 20 µM |
| COc1cccc(Cn2c(=O)c(C)nc3cnc(N4CCOCC4)nc32)c1 | > 20 µM |
| Cc1ccccc1-c1cc(N2CCNCC2)ncn1 | > 20 µM |
| O=C(Nc1cccc(F)c1)N1CCCC2(CCN(S(=O)(=O)c3ccccc3)CC2)C1 | > 20 µM |
| N#Cc1cccc(-c2cc(NCc3cccs3)ncn2)c1 | > 20 µM |
| COc1ccc(CNc2nc(-c3c(C)noc3C)nc3ccccc23)c(OC)c1 | > 20 µM |
| CCNc1ncc2nc(-c3ccc(OC)cc3)c(=O)n(Cc3ccc(F)cc3)c2n1 | > 20 µM |
| Clc1ccccc1-c1cc(NCc2ccccc2)ncn1 | > 20 µM |
| N#CCCn1c(=O)c(CCc2ccccc2)nc2cnc(OCc3ccccc3)nc21 | > 20 µM |
| COc1ncc2nc(-c3ccc(Cl)cc3)c(=O)n(C)c2n1 | > 20 µM |
| CCNc1ncc2nc(-c3ccccc3)c(=O)n(Cc3cccc(OC)c3)c2n1 | > 20 µM |
